Among all 52,000 compounds or so, about 1,700 (3.3%) were called active. No stated cut-off is given here; in the data, active means survival mostly below about 52% (no sharp cut-off); inactive means mostly above about 56%. The entries come from a sample that favours actives as a whole.

This experiment relates to Wild type. Kind of experiment: S. aureus survival, RN4220 and DeltatarO strains – OD600, teichoic acid synthesis inhibitors, primary screen (AID 463173). The following applies: S. aureus RN4220 wild type/DeltatarO growth, OD600, 18 h, stronger effect = lower value, screened at 18.75 µg/mL (by protocol).
`Cc1ccc(Cl)cc1N1CCN(C(=O)c2cn(C3CCCCC3)c(=O)c3c2c2ccccc2n3C)CC1`: the survival was 76% (inactive).

For the compound `CCn1c(CNC(=O)c2ccc(OC)cc2)nnc1SCC(=O)Nc1cccc(C)c1`, the survival is 119% (inactive).

Turning to `COc1cccc(-c2cc(C(=O)N3CCN(c4ccccc4OC)CC3)no2)c1`, the survival was -9% (active).

As to `Cn1c(=O)c2c(-c3ccccc3)n3c(c2n(C)c1=O)C(c1ccco1)Nc1ccccc1-3` (configuration not stated), the survival is 85% (inactive).

On to `CCC(CC)C(=O)Nc1cc(-c2cccc(C)c2)nn1-c1ccccc1`, for which the survival was 69% (inactive).

Consider `Cc1cc(OCC(=O)Nc2ccc(C(=O)OC3CCCCC3)cc2)cc(C)c1Cl`, for which the survival is 52% (inactive).

In the case of `CCc1ccc(C2=C(C)C(N3CCC(C(=O)NCc4ccc(C)o4)CC3)=NS2(=O)=O)cc1`, the survival is 63% (inactive).

Consider `Cc1ccc(-n2nnc3c(sc4nc(C)c(C)cc43)c2=O)cc1Cl`, for which the survival was 84% (inactive).

`Cc1c(CNC2CCCCCC2)c(C(=O)O)c(C)n1Cc1ccc(F)cc1`: the survival is 98% (inactive).

`Cc1cc(C(=O)N2CCN(c3cc(Cl)ccc3C)CC2)c2c(C)nn(-c3ccccc3)c2n1`: the survival was 136% (inactive).

As for `c1ccc(C(c2nnnn2C2CCCC2)N2CCN(c3ccccc3)CC2)cc1` (configuration not stated), the survival is 108% (inactive).

For `COc1ccc(OC)c(CNC(=O)c2ccc3c(c2)c(C)c(C)n3Cc2ccc(Cl)cc2)c1`, the survival was 82% (inactive).

For the compound `Cc1ccc(-c2onc(C)c2C)cc1S(=O)(=O)N1CCc2ccccc21`, the survival is 117% (inactive).

On to `CCc1ccc(-c2cc(C)no2)cc1S(=O)(=O)Nc1ccc(Cl)cc1`, for which the survival was 74% (inactive).

Regarding `CC(=O)Nc1ccc(N=NN2CCCCC2)cc1`, the survival was 99% (inactive).

As for `COCCNC(=O)CSc1nc(-c2ccccc2)[nH]c1-c1ccc(OC)cc1`, the survival is 74% (inactive).

Consider `CCCc1nn2c(=O)cc(COC(=O)c3ccccc3NC(=O)c3ccc(OCC)cc3)nc2s1`, for which the survival is 22% (inactive).

Regarding `COc1ccc(NC(=O)c2ccc(NC(=O)CCS(=O)(=O)c3cccs3)cc2)cc1Cl`, the survival was 81% (inactive).

Consider `Clc1cccc(Nc2ncnc3c2nc2n3CCCCC2)c1`, for which the survival was -1% (active).

Consider `Cc1cccc(CCn2c(=O)c3ccccc3n(Cc3ccccc3C)c2=O)c1`, for which the survival was 59% (inactive).

`CCOc1cc(C(=O)Nc2ccc(-c3nnc4n3CCCCC4)cc2)cc(OCC)c1OCC`: the survival was 88% (inactive).

For `CC(C)Cn1c(=O)c2sccc2n2c(CCCC(=O)NCC(C)c3ccccc3)nnc12` (configuration not stated), the survival was 96% (inactive).

For the compound `O=c1[nH]c2ccc(N=Cc3ccccc3C(F)(F)F)cc2[nH]1`, the survival is 116% (inactive).

Consider `CC(NC(=O)c1cccc(NC(=O)c2nsc3ccccc23)c1)c1ccccc1` (configuration not stated), for which the survival is 111% (inactive).

Take `CC(=O)NC1Sc2ccccc2N=C1c1ccccc1` (configuration not stated): the survival was 112% (inactive).

In the case of `O=C(CSc1nnc(-c2ccc(S(=O)(=O)N3CCCC3)cc2)n1CC1CCCO1)NC1CC1` (configuration not stated), the survival was 108% (inactive).

Consider `CCn1cc(/C=C(\NC(=O)c2ccccc2Cl)C(=O)NCCCn2ccnc2)c2ccccc21`, for which the survival was 121% (inactive).

For the compound `CCOc1ccc(C(=O)NCc2ccc3c(c2)CCN3C(=O)c2ccccc2)cc1`, the survival was -4% (active).

For the compound `Cc1cc(N2CCC(C)CC2)nc2ccc(NC(=O)CCC(=O)N3CCN(c4cccc(C(F)(F)F)c4)CC3)cc12`, the survival was 64% (inactive).

Consider `COc1ccc(-c2cc(C(F)(F)F)nc(NCCc3ccccc3)n2)cc1OC`, for which the survival was 81% (inactive).

On to `CCc1cccc(NC(=O)c2ccc(NC(=O)N3CCSc4ncccc43)cc2)c1`, for which the survival is -3% (active).

For `COc1ccc(S(=O)(=O)N2CCN(Cc3ccc4c(c3)OCO4)CC2)cc1OC`, the survival is 78% (inactive).

Consider `CCc1ccc(NC(=O)CSc2nc(=O)n(Cc3ccncc3)c3c2CCC3)cc1`, for which the survival was 80% (inactive).

In the case of `Cc1nc2c(C(=O)NCCc3ccc(Cl)cc3)c[nH]n2c(=O)c1Cc1ccccc1F`, the survival is -11% (active).

Turning to `CCc1ccc(N2CCn3c2nc2c3c(=O)n(C/C=C/c3ccccc3)c(=O)n2C)cc1`, the survival was 79% (inactive).

As to `Cc1cccc(C)c1-n1ncc(C(=O)NCCCN2CCCCC2)c1C1CCN(C(=O)OC(C)(C)C)CC1`, the survival is 85% (inactive).

On to `CCC(=O)N1CCN(C(=O)CC)C1c1ccccc1`, for which the survival is 99% (inactive).

Turning to `CCOC(=O)c1ccc(NC(=O)c2cc3sccc3n2Cc2ccc(Cl)cc2)cc1`, the survival was 87% (inactive).

Consider `Cc1ccc(C)c(N2CCN(S(=O)(=O)c3cc(C(=O)Nc4cc(Cl)cc(Cl)c4)ccc3F)CC2)c1`, for which the survival is 85% (inactive).

`COc1ccc(C)cc1NC(=O)C(NS(=O)(=O)c1cccc2nsnc12)c1ccccc1` (configuration not stated): the survival is 64% (inactive).

Take `Cc1ccc(Cn2c(CO)cnc2SCC(=O)Nc2ccc(C)c(Cl)c2)cc1`: the survival was -6% (active).

As to `O=S(=O)(NCc1ccc(F)cc1)c1ccc2[nH]c3c(c2c1)CCCC3`, the survival is -3% (active).

As for `COc1cccc(-c2nc(CS(=O)(=O)CC(=O)N3CCN(c4ccccc4)CC3)c(C)o2)c1`, the survival is 94% (inactive).

Take `Cc1ccc(NC(=O)c2c(C)oc3ncn(CC(C)C)c(=O)c23)nc1`: the survival is 129% (inactive).

As for `Cc1cc(C)cc(NC(=O)N2CCN(C(=O)c3nsc4ccccc34)CC2)c1`, the survival was 78% (inactive).

On to `Cc1oc2c(c(C)cc3oc(=O)c(CC(=O)NCCc4ccccc4)c(C)c32)c1C`, for which the survival was 112% (inactive).

As to `c1ccc(Cn2nnnc2C(c2cccnc2)N2CCN(c3ccccc3)CC2)cc1` (configuration not stated), the survival is 113% (inactive).

For the compound `CCOc1cc(CNc2ccc(O)cc2)ccc1OCc1ccc(Cl)cc1`, the survival was 10% (active).

Take `Cc1cccc(NC(=O)c2c(NC(=O)c3ccco3)sc3c2CCC(C)C3)c1` (configuration not stated): the survival is 73% (inactive).

With `O=C(Nc1ccc(C(=O)N2CCN(c3cccc(Cl)c3)CC2)cc1)c1nsc2ccccc12`, the survival is 63% (inactive).

As for `CCOc1ccc(CCNC(=O)c2cnc3c(-c4ccc(F)cc4)c(C)nn3c2C)cc1`, the survival was 85% (inactive).

For `Cc1ccc(CCNC(c2ccc(F)cc2)c2nnc(-c3ccccc3Cl)o2)cc1` (configuration not stated), the survival is 0% (active).

In the case of `COc1ccc(C(=O)N(Cc2ccc(N(C)C)cc2)Cc2ccco2)cc1Cl`, the survival is 81% (inactive).

Consider `CCOc1ccc2c(c1)c(=O)c(C(=O)c1ccc3c(c1)OCO3)cn2Cc1cccc(F)c1`, for which the survival is 91% (inactive).

For `COc1ccc(OC)c(NC(=O)Cn2cc(C(=O)c3ccc(Cl)cc3)c(=O)c3cc(OC)ccc32)c1`, the survival was 68% (inactive).

Consider `CCOC(=O)c1cnc2cc(F)c(F)cc2c1Nc1ccccc1O`, for which the survival is 169% (inactive).

Regarding `CCc1ccc(C(=O)c2cn(CC(=O)Nc3ccc(OC)cc3)c3cc4c(cc3c2=O)OCCO4)cc1`, the survival is 89% (inactive).

With `CCOc1ccc(-c2nc(SCC(=O)Nc3cc(F)ccc3F)n3[nH]c(=O)cc3n2)cc1`, the survival is 77% (inactive).

With `CCOC(=O)c1c(Oc2ccc(C(C)=O)cc2)nnc(-c2ccccc2)c1-c1ccccc1`, the survival was 92% (inactive).

Regarding `CS(=O)(=O)NCC(c1ccco1)N1CCN(c2ccccc2)CC1` (configuration not stated), the survival is 83% (inactive).

Take `O=C(CSc1nc2c([nH]c3ccccc32)c(=O)n1-c1ccc(F)cc1)NCc1ccc(F)cc1`: the survival is 73% (inactive).

As for `COc1ccc(OC)c(-c2cc(C(=O)Nc3cccc(Cl)c3C)no2)c1`, the survival is 26% (inactive).

Regarding `Cc1cccc(NC(=O)Cn2c(=O)sc3ccccc32)c1`, the survival was 119% (inactive).

For `COc1ccc(NC(=O)c2ccco2)cc1NC(=O)c1ccc(C)c(C)c1`, the survival is 69% (inactive).

Take `CN(C)CCCN(C(=O)c1ccc(Br)s1)c1nc2ccc(F)cc2s1`: the survival is -6% (active).

Consider `CC(C)c1ccc(NC(=O)CN2C(=O)COc3ccc(S(=O)(=O)N4CCCCCC4)cc32)cc1`, for which the survival is 109% (inactive).

As for `COc1ccc(-c2cc(C(F)(F)F)nc(NCc3ccccc3)n2)cc1`, the survival was -5% (active).

As to `CCc1ccc(C(=O)CC2(O)C(=O)N(Cc3ccc(C)cc3)c3ccccc32)cc1` (configuration not stated), the survival was 48% (inactive).

As to `O=C(Nc1c(C(=O)Nc2ccc(F)cc2)oc2ccccc12)c1ccccc1F`, the survival was 30% (inactive).

Consider `COc1ccc2c(Sc3ccccc3)c(C(=O)NCCCN3CCCCC3)[nH]c2c1`, for which the survival was 73% (inactive).

As for `COc1ccc(F)cc1S(=O)(=O)NCC(c1ccco1)S(=O)(=O)c1cccs1` (configuration not stated), the survival was 81% (inactive).

On to `CCN(c1ncnc2c1cnn2-c1cc(Cl)ccc1C)C1CCCCC1`, for which the survival was 80% (inactive).

For `CCOC(=O)c1cc(-c2ccccc2)n(-c2cccc(C(=O)Nc3cccc(C(C)=O)c3)c2)c1C`, the survival is 70% (inactive).

Consider `CCOC(=O)c1c(NC(=O)COc2ccc(OC)cc2)sc(C(=O)N(CC)CC)c1C`, for which the survival is -8% (active).

Regarding `O=C(Oc1ccccc1Cl)c1cc(-c2ccc3c(c2)OCCO3)on1`, the survival was -7% (active).

For the compound `Cc1cccc(-n2ncc(C(=O)Nc3ccc4c(c3)OCO4)c2C2CCN(C(=O)OC(C)(C)C)CC2)c1`, the survival is 89% (inactive).

As to `CC1CCc2nc3ncn(Cc4ccc(Cl)cc4)c(=O)c3cc2C1` (configuration not stated), the survival was 80% (inactive).

Regarding `COc1ccccc1CNC(=O)CCC1N=C2c3ccccc3N=C(SCC(=O)NCCc3ccccc3)N2C1=O` (configuration not stated), the survival is 129% (inactive).

Regarding `COc1ccc2c(c1)CCc1c(C(=O)Nc3c(C)nn(Cc4ccc(C)cc4)c3C)noc1-2`, the survival was 16% (active).

As for `Cc1cc(NC(=O)c2cccs2)cc(-c2nc3cc(Cl)ccc3o2)c1O`, the survival was 87% (inactive).

Take `CC1=C(C(=O)OC2CCCC2)C(c2c(F)cccc2Cl)CC(=O)N1` (configuration not stated): the survival is 87% (inactive).

As for `CCc1cccc(C)c1NS(=O)(=O)c1ccc(-n2cccn2)cc1`, the survival was 128% (inactive).

As to `Cc1ccccc1C(=O)N(Cc1nc(-c2ccc(Cl)cc2)no1)C(C)C`, the survival is 86% (inactive).

Turning to `CCOCCCn1c(SCC(=O)NCCCOC)nc2c(sc3ccccc32)c1=O`, the survival was 134% (inactive).

Regarding `CCc1cccc(C)c1NC(=O)CN1CCN(Cc2ccccc2Cl)S1(=O)=O`, the survival is 134% (inactive).

For the compound `Cc1cc(C)c(Cn2c3ccccc3c3cnn(CC(=O)N4CCCCC4)c(=O)c32)c(C)c1`, the survival is 125% (inactive).

As for `CC1CCc2c(sc3nnn(Cc4ccccc4Cl)c(=O)c23)C1` (configuration not stated), the survival is 16% (inactive).

With `COc1ccc(CCNC(=O)c2ccc3c(c2)nc2n3CCOC2)cc1OC`, the survival is -4% (active).

Consider `Cc1ccc(NC(=O)c2ccc(-c3cccc(Cl)c3C)o2)cc1`, for which the survival is 1% (active).

As to `COc1cc(C2Nc3c(C)cc(C)cc3-c3cc(C)nn32)cc(OC)c1O` (configuration not stated), the survival was 97% (inactive).

Regarding `Cc1ccc(NC(=O)CSc2nnc3nc(C)cc(C)n23)cc1`, the survival is 73% (inactive).

As for `COc1ccc2nc(SCC(O)c3cccc(Br)c3)[nH]c2c1` (configuration not stated), the survival is 84% (inactive).

For the origin of these results see PubChem BioAssay AID463173 (ICCB-Longwood Screening Facility, Harvard Medical School, 2010).
